# In PubChem BioAssay (Tox21):
# Where “and” joins values, the source holds several entries; their conditions need not be identical. Equal entries are not always repeated. Results filed as inconclusive are left out. Entries that show only a call come without a potency. A number with no mark means an inactive call. Calls of active or inactive are those of the source. Calls follow the shape of the dose curve; as a rule, active = well fitted cell-killing curve with a large enough effect in the repeat runs; inconclusive = weak or mixed curves, or effect the other way; inactive = flat fitted curve, though single readings scatter.
# Legend:
# [1] = cAMP Responsive Elements (CRE) small molecule antagonists, cell-based qHTS assay: qHTS cell viability counter screen (AID 2060913); also: nearly all actives have a fitted effect of over 40% in size
# How it was run: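 CRE-bla HEK293T cells (2,000/well, 18 h) given compound plus NKH477 0.25 uM final for 3 h at 37C; viability counter-screen by CellTiter-Glo luminescence in same wells after 30 min.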
# [2] = cAMP Responsive Elements (CRE) small molecule agonists, cell-based qHTS assay: qHTS cell viability counter screen (AID 2060914); also: nearly all actives have a fitted effect of over 50% in size
# How it was run: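 Luminescence read-out (CellTiter-Glo, 30 min RT) of ATP-based viability in CRE-bla HEK 293T cells, run in the same wells as the β-lactamase reporter assay after 3 h compound treatment at 37 °C.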
# Potency is read from the fitted curve at half-maximal effect.
Structure (SMILES),Potency [1],Potency [2],"viability change, negative = cytotoxic [1]","activity change, negative = cytotoxicity [2]"
COc1cc(C(=O)OCCCN2CCCN(CCCOC(=O)c3cc(OC)c(OC)c(OC)c3)CC2)cc(OC)c1OC,inactive,inactive,,
Nc1nc(N)c(-c2ccccc2)s1,inactive,inactive,,
COc1cc2c(cc1OC)C(=O)CC2,inactive,inactive,,
COC(=O)c1ccccc1Cl,inactive,inactive,,
O=C(O)Cn1c(C(=O)Nc2nc(-c3ccccc3Cl)cs2)cc2ccccc21,inactive,inactive,,
CCCOC(=O)NCCCN(C)C,inactive,inactive,,
CO[C@H]1O[C@H](CO)[C@@H](O)[C@H](O)[C@H]1O,inactive,inactive,,
CCCCCCCCCC=O,inactive,inactive,,
NS(=O)(=O)O,inactive,inactive,,
C#C[C@]1(O)CC[C@H]2[C@@H]3CCC4=CC(=O)CC[C@@H]4[C@H]3CC[C@@]21CC,inactive,inactive,,
CC(C)CC(=O)C1C(=O)c2ccccc2C1=O,inactive,inactive,,
CCc1cccc2c(CCO)c[nH]c12,inactive,inactive,,
Oc1ccc2cc(SSc3ccc4cc(O)ccc4c3)ccc2c1,inactive,inactive,,
CCCNC(C)C(=O)Nc1c(C)csc1C(=O)OC (stereo unspecified),inactive,inactive,,
CCCCC(CC)COP(=O)(O)OCC(CC)CCCC (stereo unspecified),inactive,inactive,,
CCCCOCCOC(=O)COc1nc(Cl)c(Cl)cc1Cl,inactive,inactive,,
CCCCOCCOCCO,inactive,inactive,,
CC[N+]1(CC)CCC(=C(c2ccccc2)c2ccccc2)C1C (stereo unspecified),inactive,inactive,,
CCCCCCCCCCCCCCCC,inactive,inactive,,
CCNC(=O)C1CC(C)CCC1C(C)C (stereo unspecified),inactive,inactive,,
O=C(O)/C=C/c1ccc(O)c(O)c1,inactive,inactive,,
CN=C(N)NC(=O)Nc1c(C)cccc1C,inactive,inactive,,
CC(C)(CCC(=O)O)C(=O)O,inactive,inactive,,
NC(=O)c1ncn([C@@H]2O[C@H](CO)[C@@H](O)[C@H]2O)c1O,inactive,inactive,,
OCc1c2ccccc2cc2ccccc12,inactive,inactive,,
CCN1CCCC1CNC(=O)c1cc(S(N)(=O)=O)ccc1OC (stereo unspecified),inactive,inactive,,
Cc1cc2nc(N)sc2cc1C,inactive,inactive,,

Structure (SMILES),Potency [1],Potency [2],"viability change, negative = cytotoxic [1]","activity change, negative = cytotoxicity [2]"
CC(C)=C1CC[C@@H](C)CC1=O,inactive,inactive,,
CCN(C)C(=O)Oc1cccc([C@H](C)N(C)C)c1,inactive,inactive,,
Cc1[nH]c(=O)c(C#N)cc1-c1ccc2nccn2c1,inactive,inactive,,
O=c1cccccc1O,inactive,inactive,,
Cc1c(N=C=O)cccc1N=C=O,inactive,inactive,,
C/C=C/C=C/CCCCCCCO,inactive,inactive,,
O=C(N[C@@H](Cc1ccccc1)[C@@H](O)C(=O)N1C[C@@H](O)[C@@H](O)C1)c1cc2cc(Cl)ccc2[nH]1,inactive,inactive,,
O=C(O)c1c(Cl)ccc(Cl)c1Cl,inactive,inactive,,
CC(=O)Oc1ccc(C(C)=O)cc1,inactive,inactive,,
O=C(NCC1CCCCN1)c1cc(OCC(F)(F)F)ccc1OCC(F)(F)F (stereo unspecified),inactive,inactive,,
c1cnc2c(c1)ccc1cccnc12,inactive,inactive,,
Cc1cc(OCCOCC[N+](C)(C)Cc2ccccc2)ccc1C(C)(C)CC(C)(C)C,54.2 µM (active) and 29.8 µM (active),60.8 µM (active) and 26.6 µM (active),,
CCC(C)=O,inactive,inactive,,
Oc1cn2c(n1)Nc1ccc(Cl)c(Cl)c1C2,,,7.34% [at 18.9 µM],-5.61% [at 18.9 µM]
CC(C)C(=O)O,inactive,inactive,,
CN(C)CCCN1c2ccccc2Sc2ccc(C(F)(F)F)cc21,inactive,inactive,,
CCCCCCCCN(C)CCCCCCCC,inactive,inactive,,
O=C(O)c1cccc(Cl)c1Cl,inactive,inactive,,
CCCCC(CC)COC(=O)/C=C\C(=O)OCC(CC)CCCC (stereo unspecified),inactive,inactive,,
CC(C)NCC(O)c1cc(O)cc(O)c1 (stereo unspecified),inactive,inactive,,
CN(C)CCOCCN(C)CCO,inactive,inactive,,
Cc1cc(S(=O)(=O)O)c(N)cc1Cl,inactive,inactive,,
COC(C)(C)CCO,inactive,inactive,,
Nc1ccc2c(c1)C(=O)c1ccccc1C2=O,inactive,inactive,,
[Cl][In]([Cl])[Cl],inactive,inactive,,
COc1cc2c3cc1Oc1cc(ccc1O)C[C@@H]1c4c(cc(OC)c(O)c4Oc4ccc(cc4)C[C@@H]3N(C)CC2)CC[N+]1(C)C,inactive,inactive,,
